SMILES strings stand for the structures. “And” between values parts separate entries of the source, which are not always exact repeats. Equal entries are not always repeated.

The nature of the assay: Cell Proliferation Assay against the TMD8 Cell Line (AID 651645).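 Note: cells exposed to compound for 48 h before reading.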 To be noted: TMD8 DLBCL cell line proliferation/viability; at 46.1 µM (top of the series). From the text:
One class of targeted therapeutics showing early clinical success in killing of ABC DLBCL lines are small molecule inhibitors of the Bruton tyrosine kinase (BTK) 11.
Prior to any combination assays, using an NCATS developed oncology compound library called the Mechanism of Interrogation Plate (MIPE), two well studied ABC DLBCL lines (TMD8 and HBL1) were screened using a cell viability assay (CellTiterGlo) and a 12-point titration series for each single agent. These initial experiments offered insight into the concentration range that offered the best coverage of activity and non-activity to assure relevant data is generated. In addition to the viability signature associated with this library, we examined the apoptotic response of each agent versus the TMD8 line as judged by caspase 3/7 activation. Activity was assayed at both 8 and 16 hour time-points to gain an appreciation of which agents induced an apoptotic response in a reasonable timeframe from a therapeutic exposure perspective. MIPE was also assayed for single agent viability in a human mesenchymal stem cell (hMSC) line as a surrogate of each library member's potential therapeutic index.
A total of 500 log growing TMD8 cells are seeded per well in 5 uL of a RPMI with glutamine (or Glutamax), without phenol red plus 5% FBS and 1X Pen/Strep into 1536 -solid white high base tissue culture treated Greiner One Bio Plates (789173-F) using a multidrop combi dispenser and a small sterile cassette. Compounds and controls totaling 23nL per well (negative control DMSO and positive control 9.2 uM Bortezomib-final) are immediately added to the plates using a 1536 head pin tool from Kalypsys. The plates are then covered with stainless steel gasket lids from Kalypsys and incubated for 48 hours at 37C under 95% relative humidity with 5% CO2. After 48 hours, the plates are removed and allowed to reach room temperature before 3 uL of Cell Titer Glo reagent (Promega) is added using an Aurora Flying Reagent Dispenser Bioraptor. The plates are then spun at 1000 rpms to remove bubbles and incubated for 15 minutes at room temperature before read on a ViewLux using a luminescent filter with a 10 second exposure. The relative luciferase units are used to calculated percent activity using DMSO as 100% and Bortezomib as 0%.
As to `Cc1cccc(C=NNc2cc(N3CCOCC3)nc(OCCc3ccccn3)n2)c1`, the viability (% of control) came out at 0.274%.

On to `Nc1ccccc1NC(=O)c1ccc(CNc2nccc(-c3cccnc3)n2)cc1`, for which the viability (% of control) is 2.31%. As for `CC(=O)OCCN1C(=O)c2c(C)nc3ccc(S(=O)(=O)N4CCOCC4)cc3c2C1=O`, the figure is 94.5%; as for `Cn1c(=O)n(-c2ccc(C(C)(C)C#N)cc2)c2c3cc(-c4cnc5ccccc5c4)ccc3ncc21`, 10.6%; as for `CN(c1ncccc1CNc1nc(Nc2ccc3c(c2)CC(=O)N3)ncc1C(F)(F)F)S(C)(=O)=O`, -0.0421%. Consider `O=C(C=Cc1cccc(S(=O)(=O)Nc2ccccc2)c1)NO`, for which the viability (% of control) is 1.87%. Regarding `O=C(NCCCNc1nc(Nc2cccc(NC(=O)N3CCCC3)c2)ncc1I)c1cccs1`, the viability (% of control) was 1.52% and 1.4%.

As for `CC(C)(C)c1cc(NC(=O)Nc2ccc(-c3cn4c(n3)sc3cc(OCCN5CCOCC5)ccc34)cc2)no1`, the viability (% of control) turned out to be 41.9%.

Consider `COc1ccc(CC2SC(=O)NC2=O)cc1C(=O)NCc1ccc(C(F)(F)F)cc1` (stereo not given), for which the viability (% of control) was 71.9%. As for `C=CC(=O)Nc1cc2c(Nc3ccc(F)c(Cl)c3)ncnc2cc1C#CC(C)(C)N1CCN(C)CC1`, the figure is -0.868%; as for `Cn1cc(-c2[nH]c3cc(NC(=O)[C@H](N)C4CCCCC4)cc4c3c2C=NNC4=O)cn1`, 2.55%. Under `CC(=O)c1c(C)c2cnc(Nc3ccc(N4CCNCC4)cn3)nc2n(C2CCCC2)c1=O` stands 0.508%; under `N#Cc1c(O)c2c(-c3ccc(-c4ccccc4O)cc3)csc2[nH]c1=O`, 112%; under `COC(=O)c1ccc2c(C(=Nc3ccc(N(C)C(=O)CN4CCN(C)CC4)cc3)c3ccccc3)c(O)[nH]c2c1`, 1.41%. As to `O=C(C=Cc1c(C(=O)O)[nH]c2cc(Cl)cc(Cl)c12)Nc1ccccc1`, the viability (% of control) was 103%. Under `C=CC(=O)Nc1cc2c(Nc3ccc(F)c(Cl)c3)ncnc2cc1OCCCN1CCOCC1` stands 0.581%; under `CCC(=C(c1ccccc1)c1ccc(OCCN(C)C)cc1)c1ccccc1`, -0.936%. As to `Cc1ccc(C(N)=O)cc1Nc1nccc(-c2cn(C(C)C)c3cnccc23)n1`, the viability (% of control) came out at 5.31%. Under `O=C(c1ccc(Nc2nccc(-c3cc4ccccc4s3)n2)cc1)N1CCC(N2CCCC2)CC1` stands 0.477%; under `Nc1ccccc1NC(=O)c1ccc(CNC(=O)OCc2cccnc2)cc1`, 4.84%. As for `CN(C)CCCN=c1c2ccccc2n(C)c2[nH]c(=O)n(C)c(=O)c12`, the figure is 1.93%; as for `Nc1cc(C(F)(F)F)c(-c2cc(N3CCOCC3)nc(N3CCOCC3)n2)cn1`, 3.22%. As for `CC(C)c1ccccc1Cc1cc(C(=O)Nc2ccc(S(=O)(=O)c3ccccc3C(C)(C)C)cc2)c(O)c(O)c1O`, the viability (% of control) was 9.33%. In the case of `Cn1c2cc(S(C)=O)sc2c2cnn(Cc3cccc(N)c3)c(=O)c21` (stereo not given), the viability (% of control) worked out at 110%. As for `CCC[C@H](NC(=O)C(C#N)=Cc1cccc(Br)n1)c1ccccc1`, the viability (% of control) was found to be 3.01%. As for `CC(C)=CCCC(C)=CCCC(C)=CCSc1ccccc1C(=O)O`, the figure is 100%; as for `Cc1ccc(C(=O)Nc2cccc(C(F)(F)F)c2)cc1-c1ccc2nc(NCCN3CCOCC3)ncc2c1`, 0.164%; as for `Cc1nc2cnc3ccc(C#Cc4cccnc4)cc3c2n1-c1ccc(C(C)(C)C#N)cc1`, 0.22%.

On to `CCN(CC)CCCCNc1ncc2cc(-c3cc(OC)cc(OC)c3)c(NC(=O)NC(C)(C)C)nc2n1`, for which the viability (% of control) came out at 3%. Under `C#Cc1cccc(Nc2ncnc3cc(OC)c(OCCCCCCC(=O)NO)cc23)c1` stands -0.46%; under `CC(C)(C)c1cc(C(C)(C)C)c(NC(=O)c2c[nH]c3ccccc3c2=O)cc1O`, 5.21%; under `CC(=O)SC[C@@H](C)C(=O)N1CCC[C@H]1C(=O)N[C@@H](Cc1ccccc1)C(=O)O`, 104%. As for `N#CCNC(=O)c1ccc(-c2ccnc(Nc3ccc(N4CCOCC4)cc3)n2)cc1`, the figure is 7.51%. Under `CCCCc1nc2cc(C=CC(=O)NO)ccc2n1CCN(CC)CC` stands 1.77%; under `C1=CCOCc2cc(ccc2OCCN2CCCC2)Nc2nccc(n2)-c2cccc(c2)OCC1`, 61.1%. In the case of `NC(=O)Nc1cc(-c2cccc(F)c2)sc1C(=O)N[C@H]1CCCNC1`, the viability (% of control) is 5.07%.

Take `CC(C)C[C@H](NC(=O)CNC(=O)c1cc(Cl)ccc1Cl)B(O)O`: the viability (% of control) worked out at 4.52%. Under `CN(C)CC=CC(=O)Nc1cc2c(Nc3ccc(F)c(Cl)c3)ncnc2cc1O[C@H]1CCOC1` stands 0.0294%; under `O=C(O)[C@H](Cc1c[nH]c2ccccc12)N1C(=O)c2ccccc2C1=O`, 104%.

On to `Cc1cnc(Nc2ccc(F)cc2Cl)nc1-c1c[nH]c(C(=O)N[C@H](CO)c2cccc(Cl)c2)c1`, for which the viability (% of control) was -0.93%.

The values are drawn from PubChem BioAssay (NCATS).
